Source: the supplement of paper PMC6555819

System: VDR:RXRa (NR concentration 270 nM, RXRa partner concentration 90 nM)
Assay: PBM binding z-score (relative to random genomic background probes); higher = stronger binding; sequences stand for … in GC…GCGATTGACAGCGTAGAATGAAGG
Procedure: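 Protein-binding microarray (Agilent 4x180K custom design, double-stranded 60-nt probes: 5' GC cap, 34-nt variable region, 24-nt constant primer region; full probe sequence given). Purified or IVT nuclear receptor:RXRα heterodimers (3:1 NR:RXRα, mostly 270:90 nM) or homodimers were incubated for 1 h in PBS with 2% milk and no ligand, then detected with Alexa488 antibodies. Fluorescence from o1-orientation probes (~5 replicates averaged) was converted to z-scores against 500 random hg19 background probes. Variable regions are seed direct-repeat (DR0–DR5) sites, all their single-nucleotide variants and half-site ablations.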

Sequence | PBM binding z-score
ACTAGTTGGTCTGCTGAGGTCACACACAATTCGG | 3.54
ATCTCTAGGTAAAAGTTCTGTGAATCCCGAGGAT | -0.0345
AGTCAAAATTCATCTAGGTAACGTAAGATATGCT | -0.0109
CGAACGAGGGCATGAGTTTATAGCAAATGCCGAT | 3.02
CAAACTAGGTCACGAAAGGTCAGAGTCGAATGAC | 6.2
AGAACGACGGCAATGAGTTGATAGCACGGGTGGC | -0.0161
ATCTCTAGGTAACAAGATCAGTGAAAGAGAGGAC | 0.388
CCTGCTAGGTCATGGTCAGCTAGTCTACAGTATG | 1.65
TCGCCTAGGTCAGATCGGGCCAGTATACGCTATA | 0.717
TAGCCTAGGCCATGCGGGCCAGTATAGTGTCGGC | -1.04
ATATGTAGGTTACATCCGGGTCATTCACGCTATG | 4.35
GCGACCGGGGCATCAGCAGGTTACCATAACTTAA | 0.435
TCATGTAGATCAATAGAGGTTAAGAAAGTGCGCT | 1.93
TCTTGTAGATCAAGCAGTTTAAGAAAGCCTGAGT | 0.549
ATCTCTAGCTAAGACTCAGTTCAGTGAAGAACGC | 0.552
GATACAGGGTCAGGGCCAGAGTACGCGTATTGAT | 3.14
GGAACGAGGGCAGGTTGATAGCAGAGTTTGATGG | 0.111
AGTCAAAGTTCATCTAGGTAAAGTAAGATATGCT | 4.84
CCAAGTAGGTTATGGGGCATTCAGGCAACGGTGA | -0.0794
CCTACTGGGCCATTCAAAGGTCATTGATCATATG | 3.96

Sequence | PBM binding z-score
GATACAGAGTCAAGGCCAGAGTACGCGTATTGAT | -0.36
ATCTCTAGGTGACCAAGTTCAGTGAATGCCGAAC | 4.77
ACTAGATGGTCAGCTGAGGTCACACACAATTCGG | 4.7
ATCTCTCGGTAAAGATAGTTCAGTGAATGCAAAT | 0.595
CCGACTGTGGCAGAAAGGTTACCATACCATCCGG | 0.378
GCTTACGGGTCAAAGGTTATCGCATGAATAGAAT | 5.72
ATACCAAGGTGATGGTGAGGTCGTTGATACTAAC | 3.28
TCAGACCGGTGAAGGTAACTCAGGTACGCAGTCG | 0.501
CCTACTGGGCCATCAGGTCCTTGATATCAACGTT | -0.0448
ATCGAAAGGTTGAGGTGAGTATAGAGAAAGGGAA | 0.543
TATACAGAGTCAAAGGCCAGAGTACGAATGTCGA | 0.241
TCTATTAGTTGATTAGGGCAACCGTAACAGCGGA | 0.769
CCTACTGGGCCATCAGGTCACTGATATCAACGTT | 1.34
CCTTACGGGTCAAGAGGTTATAGCACGACGAGCG | 4.09
CCGACTGGGGCATAAGGTTACCATAAGCCAGCCC | -0.0909
ACTATTAATTGACTTAGGGCAACCGATACGACGC | 0.425
GATACAGGGTCAGCTAGAGGCCAGAGTATGGAAA | 3.33
ATCGAAAGGTCGACGGTGAGTATACCCACCCGAA | 2.62
CCTCGGAGGACAGAAGGTCAGAGCGGTCCGCTTT | 1.83
TCATATAGGTAAACAGGTGAAAGTACGTAAGTTA | 1.48
